From PubChem BioAssay AID588590 (National Center for Advancing Translational Sciences (NCATS), 2011) come the findings set out here.

Hit rate of the full screen: of about 390,000 compounds, about 4,000 (1%) were called active. Inconclusive results (about 7%) are left out. The list comes from a sample in which actives are over-represented; it also holds similar structures and randomly drawn compounds. Values without a mark were called inactive. Calls follow the shape of the dose curve; as a rule, active = well fitted inhibition curve with a large enough effect; inconclusive = small, poorly fitted or top-dose-only effect, or another doubt; inactive = no such curve, though single readings can be large or run the other way.
Potency is read from the fitted curve at half-maximal effect.

Sequence of DNA polymerase iota (Homo sapiens) (Q9UNA4 whole entry, looked up): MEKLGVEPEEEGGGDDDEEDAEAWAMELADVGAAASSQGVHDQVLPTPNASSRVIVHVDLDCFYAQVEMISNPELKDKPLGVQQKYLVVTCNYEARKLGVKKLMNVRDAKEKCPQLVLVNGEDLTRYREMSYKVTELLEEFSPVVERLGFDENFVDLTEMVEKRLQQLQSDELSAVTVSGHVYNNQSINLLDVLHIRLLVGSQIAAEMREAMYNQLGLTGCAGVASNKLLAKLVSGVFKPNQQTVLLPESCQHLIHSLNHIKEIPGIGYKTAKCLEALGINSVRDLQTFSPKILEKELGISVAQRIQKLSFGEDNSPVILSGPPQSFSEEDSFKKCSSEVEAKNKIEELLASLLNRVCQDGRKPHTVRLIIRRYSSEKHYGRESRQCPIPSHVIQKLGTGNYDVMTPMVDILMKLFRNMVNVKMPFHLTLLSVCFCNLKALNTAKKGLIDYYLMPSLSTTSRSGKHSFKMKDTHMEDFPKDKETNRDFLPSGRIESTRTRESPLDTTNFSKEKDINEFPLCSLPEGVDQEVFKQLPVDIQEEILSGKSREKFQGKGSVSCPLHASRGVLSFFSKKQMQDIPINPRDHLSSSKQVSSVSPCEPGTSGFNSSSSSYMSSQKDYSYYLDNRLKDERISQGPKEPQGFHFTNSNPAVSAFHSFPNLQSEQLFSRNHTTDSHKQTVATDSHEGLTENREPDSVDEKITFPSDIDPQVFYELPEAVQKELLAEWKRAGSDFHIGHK

This assay addresses DNA polymerase iota (Homo sapiens) (UniProt Q9UNA4). Put plainly: qHTS for Inhibitors of Polymerase Iota. To be noted: Pol iota fluorescent replication assay, 10 min; series mostly up to 115 µM; activity, negative = inhibition: at the top concentration. The gist of the method:
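Fluorescent replication assay read twice, at 0 min and 10 min after adding 50 nM (final) substrate. Enzyme (10 nM) and compounds were first incubated 15 min at room temperature; enzyme-free buffer wells were negative controls.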
(Quantitative high-throughput screening tests each substance at several concentrations.)
As to `Cc1ccc(-c2nc(=N)sn2Cc2ccccc2)cc1`, the “activity, negative = inhibition” value was 8.29%.
Consider `O=C(Nc1ccc(C(=O)O)cc1)/C(=C\c1ccccc1)NC(=O)c1ccc(Br)cc1`, for which the “activity, negative = inhibition” value is 17.3%.
As for `Cc1cccc(CCNC(=O)c2ccc3c(c2)nc2n3CCC(C)C2)c1` (centres undefined), the “activity, negative = inhibition” value is 21.1%.
Still for that read-out and setting: under `CCOc1ccc(NC(=O)c2ncoc2-c2ccco2)cc1` stands 2.03%.
On the same count and under the same terms, for `CC1CCN(C(=O)c2ccc3c(=O)n4c(nc3c2)CCCCC4)CC1` the value was 2.81%.
Same read-out and setting: for `Cc1ccc(Cc2c(C)nc3nc(SCC(=O)NCCN4CCOCC4)nn3c2C)cc1` the value was 6.43%; for `Cn1c(=O)c2c(-c3ccccc3Br)n(Cc3ccccc3)cc2n(C)c1=O`, 4.59%.
For the molecule `O=C(COc1ccccc1)Nc1ccc(C(=O)N2CCCC2)cc1`, the Potency is 89.1 µM (active).
In the case of `Cc1c(C)n(Cc2ccc(Cl)cc2)c2ccc(C(=O)N3CCN(c4ccccc4F)CC3)cc12`, the “activity, negative = inhibition” value is -14.6%.
On the same count and under the same terms, under `Cc1cccc(-n2ccnc2SCC(=O)Nc2cccc3ccccc23)c1C` stands 3.77%.
Same read-out and setting: for `Brc1nc2ncnc(NCc3ccco3)c2[nH]1` the value was -12.7%; for `O=C1CCCN1C(=O)COc1ccc([N+](=O)[O-])cc1`, -4.78%.
Turning to `C=CCOc1c(Br)cc(/C=N\n2nnnc2N)cc1OC`, the “activity, negative = inhibition” value was 8.73%.
With `S=c1[nH]nc(-c2cc(-c3ccccc3)n[nH]2)n1/N=C/c1c2ccccc2cc2ccccc12`, the Potency was 20 µM (active).
With `COc1cc2nc(SCC(=O)Nc3ccccc3F)n3nc(-c4ccccc4)nc3c2cc1OC`, the “activity, negative = inhibition” value is -24.9%.
For the molecule `O=C(COc1ccc(Cl)cc1)Nc1ccc(-c2nc3cc(Cl)ccc3o2)c(O)c1`, the “activity, negative = inhibition” value is 28.2%.
The same measure, in the same setting: for `Cc1ccsc1-c1cc(C(=O)O)c2c(ccc3ccccc32)n1` the value was 83.5%.
Turning to `N#Cc1ccsc1NC(=O)CN1CCN(S(=O)(=O)c2cc(Cl)ccc2Cl)CC1`, the “activity, negative = inhibition” value is -9.21%.
In the case of `CCOc1c(Br)cc(/C=C2\C(=O)N(CCC#N)N=C2C)cc1OC`, the Potency was 0.794 µM (active).
As to `c1ccc(-c2cc(-c3nnc4sc(-c5ccccn5)nn34)[nH]n2)cc1`, the Potency was 25.1 µM (active).
On to `CC1(C)Cc2ccccc2-c2c[nH]c(=O)n21`, for which the “activity, negative = inhibition” value was 35.5%.
Still for that read-out and setting: under `COC(=O)c1ccccc1NC(=O)c1ccc2c(=O)n3c(nc2c1)CCCCC3` stands 17%.
Take `CC1CCN(c2nc3ccc(C(=O)N4CCN(c5ccccc5)CC4)cc3s2)CC1`: the “activity, negative = inhibition” value is -4.14%.
Still for that read-out and setting: for `O=C(C[n+]1ccncc1)c1ccc2c(c1)CCCC2` the value was 6.27%.
Regarding `C=CCn1c(=S)[nH]c2scc(-c3ccco3)c2c1=O`, the Potency is 4.47 µM (active).
With `CC(C)C1N=C2c3ccccc3N=C(SCC(=O)c3ccc(O)c(O)c3)N2C1=O` (centres undefined), the Potency is 1.41 µM (active).
Regarding `Cc1ccc(/C=N/NC(=O)c2cc3ccccc3cc2O)o1`, the Potency is 50.1 µM (active).
Take `Cc1ccc(S(=O)(=O)c2cn(Cc3ccccc3)c3cc(N4CCCC4)c(F)cc3c2=O)c(C)c1`: the “activity, negative = inhibition” value is -15.4%.
Take `COc1ccc(N2CCN(S(=O)(=O)c3ccc4c(c3)NC(=O)C(C)C(=O)N4)CC2)cc1` (centres undefined): the “activity, negative = inhibition” value is -18.4%.
Same read-out and setting: for `NC1=NC(c2cc(F)cc(F)c2)n2c(nc3ccccc32)N1` (centres undefined) the value was 4.72%.
On to `CCc1nnc(NC(=O)C2CCCN2S(=O)(=O)c2ccccc2)s1` (centres undefined), for which the “activity, negative = inhibition” value was -7.41%.
Still for that read-out and setting: for `COc1ccc(Cc2nnc(NC(=O)c3cc(OC)c(OC)c(OC)c3)s2)cc1OC` the value was -6.07%.
The same measure, in the same setting: for `COc1ccc(NC(=O)c2sc(N3CCOCC3)nc2-c2ccccc2)c(OC)c1` the value was -0.489%.
Turning to `O=C(NCc1ccco1)c1nc2ncccn2n1`, the “activity, negative = inhibition” value is 3.64%.
With `O=C(O)c1ccc(N/N=C/c2ccc3ncccc3c2)cc1`, the “activity, negative = inhibition” value was -5.75%.
Consider `CC(=O)c1ccc[n+](C(C)CCC(C)[n+]2cccc(C(C)=O)c2)c1` (centres undefined), for which the “activity, negative = inhibition” value was 64%.
For the molecule `COc1ccccc1/C=C/C=N/n1c(-c2ccc(Cl)cc2Cl)n[nH]c1=S`, the “activity, negative = inhibition” value is 23.2%.
The same measure, in the same setting: for `Cc1ccc(CCNC(=O)c2ccc3c(c2)N(Cc2cc(C)ccc2C)C(=O)c2ccccc2S3=O)cc1` (centres undefined) the value was -18.7%; for `Cc1ccc2nc(-c3ccc(C)c(NC(=O)Cc4ccccc4)c3)oc2c1`, 17.9%.
Consider `Cn1c(=O)c2c(nc(SCC(=O)Nc3ccc(F)cc3)n2Cc2ccccc2)n(C)c1=O`, for which the “activity, negative = inhibition” value was 23.2%.
Same read-out and setting: under `CCOC(=O)c1c(C)[nH]c(C)c1S(=O)(=O)N(C)CC(=O)N1CCN(c2ccccc2)CC1` stands 15.1%; under `Cc1cccc(N(C(=O)Cc2cccs2)C(C(=O)NCc2ccco2)c2ccncc2)c1` (centres undefined), 3.72%.
Same read-out and setting: under `COc1ccccc1CNC(=O)Cn1nc(C)c2nn(-c3ccc(Cl)cc3)c(C)c2c1=O` stands 19.7%; under `N#Cc1ccc[n+](CC(=O)c2ccc(F)cc2)c1`, 8.91%.
On the same count and under the same terms, for `Cc1cccc(NC(=O)c2nnn(CC(=O)Nc3ccc(C(C)C)cc3)c2N)c1C` the value was 27.1%; for `Cc1noc(C)c1S(=O)(=O)Nc1ccc(C(=O)O)cc1`, -10.9%; for `CCc1cc2c(-c3ccccc3)cc(=O)oc2c2c1OCN(Cc1ccc(C)cc1)C2`, 21.1%.
With `COc1ccc(Cc2nnc(NC(=O)Cc3cccs3)s2)cc1`, the Potency was 4.47 µM (active).
`COc1ccc(OCC(=O)Nc2cccc(C(=O)OCc3cc(=O)n4nc(C)sc4n3)c2)cc1`: the Potency was 89.1 µM (active).
Take `CCOc1cc(-c2nnc(SCC(=O)NC3CCCCC3)nc2-c2ccc(OC)c(OCC)c2)ccc1OC`: the “activity, negative = inhibition” value is 26.3%.
Still for that read-out and setting: under `Cc1cc(C)c(-c2csc(NC(=O)CCCc3nc4ccccc4c(=O)[nH]3)n2)c(C)c1` stands -0.398%.
The same measure, in the same setting: for `COc1ccc(CNC(=O)c2cc3c(-c4ccccc4F)nn(C)c3s2)c(OC)c1` the value was -0.744%; for `CC(=O)c1cc(-c2ccccc2)[nH]c1N1CCCC1`, 5.83%.
In the case of `Oc1c(CN2CCOCC2)ccc(CN2CCOCC2)c1O`, the Potency was 10 µM (active).
For `O=C1CCCC(O)=C1N=Nc1ccc(S(=O)(=O)N2CCOCC2)cc1`, the Potency is 35.5 µM (active).
With `CC(C)(C)C(=O)OCc1nc(-c2ccc(O)c(O)c2)cs1`, the Potency was 31.6 µM (active).
Regarding `COC(=O)c1cc(NC(=O)c2cnc(SC)nc2-c2ccccc2)cc(C(=O)OC)c1`, the “activity, negative = inhibition” value is 29.1%.
For the molecule `O=C(COC(=O)/C=C/c1ccc(Br)o1)Nc1cccc(S(=O)(=O)N2CCOCC2)c1`, the Potency is 20 µM (active).
`Cc1ccc(NC(=O)c2cc(-c3ccc(C)o3)nc3ccccc23)nc1`: the Potency is 20 µM (active).
On to `COc1ccc(NC(=O)CCCc2nnc3n(CCC(C)C)c(=O)c4sccc4n23)c(OC)c1`, for which the “activity, negative = inhibition” value was 9.5%.
The same measure, in the same setting: under `COC(=O)c1ccc(Cn2c(SCC(=O)N(C)c3ccccc3)nc3ccccc32)cc1` stands -4.29%; under `CCN(CC)c1nc(C#N)nc(OC)n1`, -19.6%.
Consider `CCOC(=O)c1[nH]c(C)c(CCC(=O)N2CCN(c3ccccc3)CC2)c1C`, for which the “activity, negative = inhibition” value is 17.9%.
The same measure, in the same setting: for `O=C(c1cnn2c1NC(=C1CC1)C=C2C(F)F)N1CCc2ccccc2C1` the value was 20.7%.
